Assay results: PubChem BioAssay AID1159580 (chemical genetic matrix, 2015)
“And” between values parts separate entries of the source, which are not always exact repeats. Equal entries are not always repeated. Screen size: about 5,500 compounds; about 2,000 (36%) were called active. Roughly 18% stayed inconclusive and do not appear here. Cut-off read from the data, not from the text of the source: active = normalized growth mostly below about 0.91 (no sharp cut-off); inconclusive = no clear call, values can overlap the other calls; inactive = mostly above about 0.92. Some of the results follow.

Assay: chemical genetic growth profiling, strain panel (AID 1159580);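 note: tested at 20 µM; growth read once vehicle control cultures reached saturation at 30 °C; 1 = growth at the plate median or of vehicle wells; lower values mean less growth of the strain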
Details: S. cerevisiae deletion strains, growth OD

Measured: normalized growth

CC(=O)c1c(O)c(C)c(O)c2c1OC1=CC(=O)C(C(C)=O)C(=O)C12C (stereo not given)
inactive: locus YAL030W, strain snc1, stronger effect = lower value 0.938 | locus YBL061C, strain skt5, stronger effect = lower value 0.966 | locus YBR021W, strain FUR4, stronger effect = lower value 1.01 | locus YBR023C, strain chs3, stronger effect = lower value 0.978 | locus YBR171W, strain sec66, stronger effect = lower value 0.933 | locus YBR229C, strain ROT2, stronger effect = lower value 1.01 | locus YBR231C, strain swc5, stronger effect = lower value 0.963 | locus YBR279W, strain paf1, stronger effect = lower value 1.01 | locus YCL016C, strain dcc1, stronger effect = lower value 0.987 | locus YCL029C, strain bik1, stronger effect = lower value 0.976 | locus YCL069W, strain vba3, stronger effect = lower value 0.957 | locus YDL005C, strain med2, stronger effect = lower value 0.985 | locus YDL035C, strain GPR1, stronger effect = lower value 1.01 | locus YDL040C, strain nat1, stronger effect = lower value 0.991 | locus YDL074C, strain BRE1, stronger effect = lower value 0.987 | locus YDL101C, strain DUN1, stronger effect = lower value 1.01 | locus YDR001C, strain nth1, stronger effect = lower value 0.96 | locus YDR069C, strain doa4, stronger effect = lower value 0.98 | locus YDR137W, strain rgp1, stronger effect = lower value 0.972 | locus YDR150W, strain NUM1, stronger effect = lower value 1.01 | locus YDR162C, strain NBP2, stronger effect = lower value 1.03 | locus YDR297W, strain sur2, stronger effect = lower value 0.962 | locus YDR318W, strain mcm21, stronger effect = lower value 0.981 | locus YDR334W, strain swr1, stronger effect = lower value 0.953 | locus YDR388W, stronger effect = lower value 0.976 | locus YEL037C, strain rad23, stronger effect = lower value 0.948 | locus YEL061C, strain CIN8, stronger effect = lower value 1.01 | locus YER016W, strain bim1, stronger effect = lower value 1 | locus YER110C, stronger effect = lower value 0.988 | locus YER111C, strain swi4, stronger effect = lower value 0.919 | locus YER155C, strain BEM2 (second series), stronger effect = lower value 0.868 | locus YER155C, strain BEM2, stronger effect = lower value 1.01 | locus YER167W, strain BCK2, stronger effect = lower value 1.01 | locus YFR010W, strain ubp6, stronger effect = lower value 0.901 | locus YGL167C, strain pmr1, stronger effect = lower value 1.01 | locus YGL173C, strain kem1, stronger effect = lower value 0.992 | locus YGL227W, strain vid30, stronger effect = lower value 0.946 | locus YGL240W, strain doc1, stronger effect = lower value 0.894 | locus YGL248W, strain PDE1, stronger effect = lower value 1.02 | locus YGR078C, strain PAC10, stronger effect = lower value 1.02 | locus YGR135W, strain pre9, stronger effect = lower value 0.946 | locus YGR252W, strain gcn5, stronger effect = lower value 0.945 | locus YHR013C, strain ard1, stronger effect = lower value 1 | locus YHR027C, strain rpn1, stronger effect = lower value 0.983 | locus YHR079C, strain IRE1 (second series), stronger effect = lower value 0.986 | locus YHR094C, strain hxt1, stronger effect = lower value 0.984 | locus YHR129C, strain ARP1, stronger effect = lower value 1.02 | locus YHR200W, strain rpn10, stronger effect = lower value 0.932 | locus YIL066C, strain RNR3, stronger effect = lower value 1.02 | locus YIL073C, strain SPO22, stronger effect = lower value 1.03 | locus YIR030C, strain dcg1, stronger effect = lower value 0.975 | locus YJL095W, strain BCK1 (second series), stronger effect = lower value 0.964 | locus YJL115W, strain asf1, stronger effect = lower value 0.947 | locus YJL134W, strain LCB3, stronger effect = lower value 1.01 | locus YJL154C, strain vps35, stronger effect = lower value 0.979 | locus YJL166W, strain qcr8, stronger effect = lower value 0.913 | locus YJL168C, strain set2, stronger effect = lower value 0.972 | locus YJL187C, strain SWE1 (second series), stronger effect = lower value 1.01 | locus YJL187C, strain SWE1, stronger effect = lower value 0.972 | locus YJR043C, strain POL32, stronger effect = lower value 1.01 | locus YKL068W, stronger effect = lower value 1.01 | locus YKL160W, strain elf1, stronger effect = lower value 0.977 | locus YKL190W, strain CNB1, stronger effect = lower value 1.01 | locus YKR026C, strain gcn3, stronger effect = lower value 0.938 | locus YKR091W, strain srl3, stronger effect = lower value 0.942 | locus YLL001W, strain dnm1, stronger effect = lower value 0.933 | locus YLL041C, strain sdh2, stronger effect = lower value 0.936 | locus YLR039C, strain RIC1, stronger effect = lower value 1.01 | locus YLR058C, strain SHM2, stronger effect = lower value 1.01 | locus YLR102C, strain apc9, stronger effect = lower value 0.99 | locus YLR262C, strain YPT6, stronger effect = lower value 1.03 | locus YLR268W, strain sec22, stronger effect = lower value 0.932 | locus YLR320W, strain mms22, stronger effect = lower value 0.907 | locus YLR330W, strain CHS5, stronger effect = lower value 1.01 | locus YLR342W, strain FKS1 (second series), stronger effect = lower value 0.946 | locus YLR342W, strain FKS1, stronger effect = lower value 0.93 | locus YLR357W, strain rsc2, stronger effect = lower value 0.886 | locus YLR371W, strain rom2, stronger effect = lower value 0.998 | locus YLR384C, strain iki3, stronger effect = lower value 0.957 | locus YML016C, strain PPZ1, stronger effect = lower value 1.01 | locus YML032C, strain rad52, stronger effect = lower value 0.953 | locus YML124C, strain tub3, stronger effect = lower value 0.96 | locus YMR078C, strain ctf18, stronger effect = lower value 0.976 | locus YMR223W, strain ubp8, stronger effect = lower value 0.958 | locus YMR263W, strain SAP30, stronger effect = lower value 1.01 | locus YMR307W, strain GAS1, stronger effect = lower value 0.956 | locus YNL067W, strain RPL9B, stronger effect = lower value 1.02 | locus YNL153C, strain GIM3, stronger effect = lower value 1.01 | locus YNL233W, strain BNI4, stronger effect = lower value 1.03 | locus YNL248C, strain rpa49, stronger effect = lower value 0.925 | locus YNL307C, strain MCK1, stronger effect = lower value 0.971 | locus YNR049C, strain mso1, stronger effect = lower value 0.962 | locus YOL012C, strain htz1 1.07 | locus YOL147C, strain pex11, stronger effect = lower value 0.968 | locus YOR061W, strain CKA2, stronger effect = lower value 1.02 | locus YOR069W, strain VPS5, stronger effect = lower value 1.01 | locus YOR070C, strain gyp1, stronger effect = lower value 0.966 | locus YOR080W, strain dia2, stronger effect = lower value 0.975 | locus YOR136W, strain idh2, stronger effect = lower value 0.976 | locus YOR270C, strain vph1, stronger effect = lower value 1.08 | locus YOR316C, strain cot1, stronger effect = lower value 0.989 | locus YPL051W, strain arl3, stronger effect = lower value 0.938 | locus YPL055C, strain LGE1, stronger effect = lower value 0.999 | locus YPL106C, strain sse1, stronger effect = lower value 0.86 | locus YPR119W, strain clb2, stronger effect = lower value 0.964 | locus YPR163C, strain tif3, stronger effect = lower value 0.968 | locus YPR167C, strain met16, stronger effect = lower value 0.944
1.01 (inactive) and 0.142 (active): locus YHR030C, strain SLT2, stronger effect = lower value
1.03 (inactive) and 0.13 (active): locus YJL095W, strain BCK1, stronger effect = lower value
active: locus YAL021C, strain ccr4, stronger effect = lower value 0.816 | locus YAL026C, strain drs2, stronger effect = lower value 0.812 | locus YBR009C, strain hhf1, stronger effect = lower value 0.739 | locus YCL011C, strain gbp2, stronger effect = lower value 0.672 | locus YCL061C, strain MRC1, stronger effect = lower value 0.858 | locus YCR088W, strain abp1, stronger effect = lower value 0.872 | locus YDL185W, strain tfp1, stronger effect = lower value 0.506 | locus YDL192W, strain arf1, stronger effect = lower value 0.852 | locus YDR101C, strain arx1, stronger effect = lower value 0.89 | locus YDR159W, strain sac3, stronger effect = lower value 0.762 | locus YDR195W, strain ref2 0.799 | locus YDR335W, strain msn5, stronger effect = lower value 0.752 | locus YDR392W, strain spt3, stronger effect = lower value 0.526 | locus YDR502C, strain sam2, stronger effect = lower value 0.853 | locus YEL003W, strain gim4, stronger effect = lower value 0.787 | locus YEL061C, strain CIN8 (second series), stronger effect = lower value 0.895 | locus YER015W, strain faa2, stronger effect = lower value 0.912 | locus YGL078C, strain dbp3, stronger effect = lower value 0.567 | locus YGL086W, strain mad1, stronger effect = lower value 0.909 | locus YGL253W, strain hxk2, stronger effect = lower value 0.892 | locus YHR079C, strain IRE1, stronger effect = lower value 0.133 | locus YHR142W, strain chs7, stronger effect = lower value 0.82 | locus YIL125W, strain kgd1, stronger effect = lower value 0.365 | locus YJL092W, strain hpr5, stronger effect = lower value 0.908 | locus YJL129C, strain trk1, stronger effect = lower value 0.684 | locus YJL164C, strain tpk1, stronger effect = lower value 0.84 | locus YJR066W, strain TOR1, stronger effect = lower value 0.465 | locus YKL009W, strain mrt4, stronger effect = lower value 0.387 | locus YKL085W, strain MDH1 (second series), stronger effect = lower value 0.275 | locus YKL085W, strain MDH1, stronger effect = lower value 0.275 | locus YKR001C, strain vps1, stronger effect = lower value 0.813 | locus YLL026W, stronger effect = lower value 0.925 | locus YLR027C, strain aat2, stronger effect = lower value 0.796 | locus YLR113W, strain HOG1, stronger effect = lower value 0.186 | locus YLR221C, strain rsa3, stronger effect = lower value 0.781 | locus YLR258W, strain gsy2, stronger effect = lower value 0.889 | locus YLR262C, strain YPT6 (second series), stronger effect = lower value 0.723 | locus YLR370C, strain arc18, stronger effect = lower value 0.9 | locus YLR418C, strain cdc73, stronger effect = lower value 0.694 | locus YML120C, strain ndi1, stronger effect = lower value 0.439 | locus YMR058W, strain fet3, stronger effect = lower value 0.834 | locus YMR125W, strain sto1, stronger effect = lower value 0.875 | locus YMR129W, stronger effect = lower value 0.911 | locus YMR205C, strain PFK2, stronger effect = lower value 0.759 | locus YMR231W, strain pep5, stronger effect = lower value 0.169 | locus YNL071W, strain lat1, stronger effect = lower value 0.907 | locus YNL183C, strain NPR1, stronger effect = lower value 0.693 | locus YNL209W, strain ssb2, stronger effect = lower value 0.924 | locus YNL250W, strain rad50, stronger effect = lower value 0.328 | locus YNL271C, strain bni1, stronger effect = lower value 0.773 | locus YNL298W, strain CLA4, stronger effect = lower value 0.332 | locus YNL322C, strain KRE1 (second series), stronger effect = lower value 0.83 | locus YNR052C, strain pop2, stronger effect = lower value 0.876 | locus YOR001W, strain rrp6, stronger effect = lower value 0.672 | locus YOR083W, strain WHI5, stronger effect = lower value 0.859 | locus YOR106W, strain vam3, stronger effect = lower value 0.254 | locus YOR144C, strain elg1, stronger effect = lower value 0.898 | locus YOR184W, strain ser1, stronger effect = lower value 0.723 | locus YOR231W, strain MKK1, stronger effect = lower value 0.127 | locus YOR265W, strain rbl2, stronger effect = lower value 0.928 | locus YOR290C, strain snf2, stronger effect = lower value 0.644 | locus YPL078C, strain atp4, stronger effect = lower value 0.873 | locus YPL240C, strain hsp82, stronger effect = lower value 0.894 | locus YPL256C, strain CLN2, stronger effect = lower value 0.189 | locus YPR141C, strain kar3, stronger effect = lower value 0.888 | strain wtn01, stronger effect = lower value 0.841
